# Measured values from ChEMBL document CHEMBL3988442, “University of Dundee, Small-Polar-MMV Screening Library” (2021).
# Molecular target: T1, Methionyl-tRNA synthetase, putative (Leishmania donovani (strain BPK282A1)) (UniProt E9BF75)
# T1 sequence (whole entry): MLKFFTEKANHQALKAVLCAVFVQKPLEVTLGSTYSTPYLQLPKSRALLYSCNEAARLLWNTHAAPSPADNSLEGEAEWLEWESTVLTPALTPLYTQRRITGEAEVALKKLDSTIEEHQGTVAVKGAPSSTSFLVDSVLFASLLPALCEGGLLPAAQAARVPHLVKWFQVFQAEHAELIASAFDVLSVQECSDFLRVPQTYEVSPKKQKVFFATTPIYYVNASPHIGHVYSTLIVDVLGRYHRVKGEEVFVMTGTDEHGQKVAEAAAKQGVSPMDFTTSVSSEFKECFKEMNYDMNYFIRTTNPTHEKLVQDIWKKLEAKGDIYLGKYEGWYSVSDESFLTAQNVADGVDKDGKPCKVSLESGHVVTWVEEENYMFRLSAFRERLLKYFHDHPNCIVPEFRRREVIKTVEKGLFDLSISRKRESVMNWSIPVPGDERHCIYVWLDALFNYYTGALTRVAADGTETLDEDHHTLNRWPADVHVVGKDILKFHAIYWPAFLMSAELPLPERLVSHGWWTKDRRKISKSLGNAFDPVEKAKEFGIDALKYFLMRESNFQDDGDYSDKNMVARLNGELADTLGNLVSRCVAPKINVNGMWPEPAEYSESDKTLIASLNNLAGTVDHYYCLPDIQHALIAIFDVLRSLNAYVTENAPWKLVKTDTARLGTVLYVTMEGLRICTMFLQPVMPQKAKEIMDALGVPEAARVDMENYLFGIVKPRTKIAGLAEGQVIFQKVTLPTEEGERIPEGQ
# Test: Leishmania donovani Methionine tRNA synthetase (LdMetRS):v7. Dose response assay
# Type: functional
# Parameters: conc 80 nM, time 150 minutes
smiles,measurement,setting,value
CO[C@H]1[C@@H]2CC[C@H]1CN(c1nc(C)nc3sccc13)C2,PXC50,MAX_EFFECT 8.838383838,< 4
same,PXC50,MAX_EFFECT 9.693877551,< 4
Cc1nc(N2CCN(c3ccccn3)CC2)c2c3c(sc2n1)CCCC3,PXC50,MAX_EFFECT 22.61306533,< 4
same,PXC50,MAX_EFFECT 22.85012285,< 4
CC(=O)N[C@H](COc1cccc(F)c1Oc1ccc(Cl)cc1)CC(C)C,PXC50,MAX_EFFECT 3.105590062,< 4
same,PXC50,MAX_EFFECT 4.051172708,< 4
Cc1cc(C(F)(F)F)nc(N2CCN(Cc3nccn3C)CC2)n1,PXC50,MAX_EFFECT 3.571428571,< 4
same,PXC50,MAX_EFFECT 6.313131313,< 4
Cc1nn(C)cc1-c1cc(C(F)(F)F)nc(NC2CCN(C)CC2)n1,PXC50,MAX_EFFECT 9.138381201,< 4
same,PXC50,MAX_EFFECT 9.921671018,< 4
N[C@H](COc1cccc(F)c1Oc1ccc(Cl)cc1)C1CCOCC1,PXC50,MAX_EFFECT 9.316770186,< 4
same,PXC50,MAX_EFFECT 10.44776119,< 4
CCNc1cc(-c2ccccn2)nc(Nc2ccc(F)c(Cl)c2)n1,PXC50,MAX_EFFECT 18.84057971,< 4
same,PXC50,MAX_EFFECT 22.81449893,< 4
CCCC(=O)N1CCC(c2ncc3c(n2)CCNC3)CC1,PXC50,MAX_EFFECT 6.802721088,< 4
same,PXC50,MAX_EFFECT 13.45794393,< 4
O=C(O)C1CCCN1c1nc(C2CC2)cc(C(F)(F)F)n1 (stereo not drawn),PXC50,MAX_EFFECT 5.221932115,< 4
same,PXC50,MAX_EFFECT 7.049608355,< 4
O=C(NCC1(O)CCC(F)(F)CC1)c1cc(=O)c2cc(O)ccc2o1,PXC50,MAX_EFFECT 6.858054226,< 4
same,PXC50,MAX_EFFECT 7.869481766,< 4
Cc1cc(C(=O)NC2CCCC2)cn2c(N3CCN(S(C)(=O)=O)CC3)ccc12,PXC50,"BOTTOM 3.715191159, HILLSLOPE 1.052339001, MAX_EFFECT 54.38596491, TOP 65.94212945",4.67
same,PXC50,MAX_EFFECT 46.875,< 4
CCOCCCNc1nc(-c2ccc(C)cc2)cc(C(F)(F)F)n1,PXC50,MAX_EFFECT 5.102040816,< 4
same,PXC50,MAX_EFFECT 5.808080808,< 4
COCCNc1nc(-c2ccc(C)cc2)cc(C(F)(F)F)n1,PXC50,MAX_EFFECT 7.978723404,< 4
same,PXC50,MAX_EFFECT 8.29015544,< 4
CCn1cc(-c2cc(C(F)(F)F)nc(NC3CCCC3)n2)c(C)n1,PXC50,MAX_EFFECT 6.788511749,< 4
same,PXC50,MAX_EFFECT 7.571801567,< 4
N#Cc1cccc(Nc2nccc(N3CCC(NS(=O)(=O)c4cccc(C#N)c4)CC3)n2)c1,PXC50,MAX_EFFECT 35.34883721,< 4
same,PXC50,MAX_EFFECT 46.85314685,< 4
O=c1cc(NCCCNC2CCOc3c(I)cc(Cl)cc32)[nH]c2ccccc12 (stereo not drawn),PXC50,"BOTTOM 0.0, HILLSLOPE 1.492515979, MAX_EFFECT 100.0, TOP 105.2364851",5.24
same,PXC50,"BOTTOM 6.728264836, HILLSLOPE 2.160741468, MAX_EFFECT 100.4651163, TOP 100.3878671",5.22
CN(C)CCNC(=O)c1ccc2ccc(N3CCN(S(C)(=O)=O)CC3)n2c1,PXC50,"BOTTOM 0.033, HILLSLOPE 2.605738827, MAX_EFFECT 55.98086124, TOP 56.52145989",4.84
same,PXC50,"BOTTOM -2.072944034, HILLSLOPE 2.61914663, MAX_EFFECT 60.32906764, TOP 62.06864911",4.75
CN(C(=O)c1ccc2ccc(N3CCN(S(C)(=O)=O)CC3)n2c1)C1CCCC1,PXC50,"BOTTOM 0.289643944, HILLSLOPE 2.293493597, MAX_EFFECT 58.37320574, TOP 59.73308371",5.01
same,PXC50,"BOTTOM 8.176661161, HILLSLOPE 2.054643886, MAX_EFFECT 62.15722121, TOP 64.55497205",4.82
COCCNc1nc(-c2cccnc2)nc2sc(C)c(C)c12,PXC50,"BOTTOM 0.74162584, HILLSLOPE 1.235225767, MAX_EFFECT 62.1761658, TOP 100.0",4.17
same,PXC50,"BOTTOM 1.893882354, HILLSLOPE 1.640156685, MAX_EFFECT 57.9787234, TOP 75.89886764",4.31
COCC(C)NC(=O)c1ccc2ccc(N3CCN(S(C)(=O)=O)CC3)n2c1 (stereo not drawn),PXC50,"BOTTOM 3.011130377, HILLSLOPE 1.725207909, MAX_EFFECT 55.66037736, TOP 58.49588417",4.74
same,PXC50,MAX_EFFECT 48.85844749,< 4
CS(=O)(=O)N1CCN(c2ccc3ccc(C(=O)NC4CCCC4)cn23)CC1,PXC50,"BOTTOM 3.919126037, HILLSLOPE 1.949141012, MAX_EFFECT 63.17460317, TOP 66.86118232",4.76
same,PXC50,"BOTTOM 4.67001684, HILLSLOPE 2.010919918, MAX_EFFECT 67.58893281, TOP 64.90205504",5
CS(=O)(=O)N1CCN(c2ccc3ccc(C(=O)NCCN4CCc5ccccc5C4)cn23)CC1,PXC50,"BOTTOM 9.287524867, HILLSLOPE 2.626114762, MAX_EFFECT 78.976234, TOP 76.44379257",4.95
same,PXC50,"BOTTOM -0.296501823, HILLSLOPE 1.63582329, MAX_EFFECT 73.68421053, TOP 78.31707036",5.09
O=c1cc(NCCCNCc2cc(C(F)(F)F)cs2)[nH]c2ccccc12,PXC50,"BOTTOM -2.424501326, HILLSLOPE 1.220462925, MAX_EFFECT 102.3310023, TOP 102.5192077",5.71
same,PXC50,"BOTTOM -3.989177117, HILLSLOPE 1.235768434, MAX_EFFECT 100.0, TOP 101.1477832",5.75
FC(F)(F)c1nc(N2CCCC2)nc2c1CCCCC2,PXC50,MAX_EFFECT 2.290076336,< 4
same,PXC50,MAX_EFFECT 5.793450882,< 4
O=C(NCC1(O)CCCCC1)c1cc(=O)c2cc(F)cc(O)c2o1,PXC50,MAX_EFFECT 3.03030303,< 4
same,PXC50,MAX_EFFECT 5.182341651,< 4
O=C1NCCCC12CCN(c1nc3c(c(C(F)(F)F)n1)CCCC3)C2 (stereo not drawn),PXC50,MAX_EFFECT 4.081632653,< 4
same,PXC50,MAX_EFFECT 6.313131313,< 4
Cc1sc2nc(C(F)(F)F)nc(N3CCN(S(C)(=O)=O)CC3)c2c1C,PXC50,MAX_EFFECT 4.699738903,< 4
same,PXC50,MAX_EFFECT -2.872062663,< 4
Cc1nc(NCC(=O)O)c2c3c(sc2n1)CCC3,PXC50,MAX_EFFECT 4.834605598,< 4
same,PXC50,MAX_EFFECT 5.289672544,< 4
Cc1sc2nc(CCN)nc(N3CCS(=O)(=O)CC3)c2c1C,PXC50,MAX_EFFECT 6.266318538,< 4
same,PXC50,MAX_EFFECT 7.049608355,< 4
